Bioassay records from PubChem BioAssay.
Most compounds without a hit are left out; they make up all but 2.5% or so of the library.
Bim-Mcl-1: disrupts Bim peptide binding to human Mcl-1; Bead-based flow cytometry, Bim peptide-Mcl-1 binding; AID 1009; Q07820; 190,000 compounds, 0.1% hits; inhibition, % at 10 µM; in the data active = inhibition above about 40%;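 also: 0% = no compound tracer wells and 100% = peptide blocker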
Target sequence (Q07820 whole entry, looked up): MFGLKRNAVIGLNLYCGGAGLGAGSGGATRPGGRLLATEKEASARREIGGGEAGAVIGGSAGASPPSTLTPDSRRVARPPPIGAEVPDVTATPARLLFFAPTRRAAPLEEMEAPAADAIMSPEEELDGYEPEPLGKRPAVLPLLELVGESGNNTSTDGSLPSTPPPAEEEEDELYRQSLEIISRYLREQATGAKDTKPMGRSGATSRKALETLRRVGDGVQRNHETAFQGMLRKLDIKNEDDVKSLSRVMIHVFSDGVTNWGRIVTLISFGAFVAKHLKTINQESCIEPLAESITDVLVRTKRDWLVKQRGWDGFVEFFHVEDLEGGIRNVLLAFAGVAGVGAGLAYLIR
MCL1-BIM inh: MCL1-BIM-BH3 interaction inhibition (human); GST-MCL1 / FITC-Bim-BH3 fluorescence polarization; 320,000 compounds, 0.68% hits; AID 2057; inhibition, % at 10.9 µM; Q07820;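 active = inhibition above the mean inhibition of all tested compounds plus 3 SD, set per campaign, cut at about 40% in these data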;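 also: 0% = DMSO wells and 100% = unlabeled Bim-BH3 peptide control; higher means more loss of mP so more displacement of Bim peptide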
Mcl1-Noxa inh: Mcl-1/Noxa interaction inhibition. Q07820. TR-FRET Mcl-1/Noxa peptide binding, 2 h. inhibition, % at 21.7 µM. 220,000 compounds, 1.5% hits;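 active = compounds that cut the protein-peptide binding signal by more than 50% relative to plate controls in a single-dose test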;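 also: His-tagged Mcl-1 with rhodamine Noxa BH3 peptide and terbium anti-His antibody; 0% = Mcl-1 plus Noxa peptide wells and 100% = peptide-only wells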
Mcl1 Bid PPI: Mcl-1/Bid interaction inhibition; Q07820; TR-FRET Mcl-1/Bid-Dy647 peptide binding, 1536-well; inhibition, % at 21.7 µM; 220,000 compounds, 0.97% hits;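 active = compounds that cut the binding signal by more than half at the single screening dose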;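 also: His-tagged Mcl-1 with europium anti-His antibody binding Bid BH3 peptide; 0% = Mcl-1 plus peptide wells and 100% = peptide-only wells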
14-3-3 Bad PPI: disrupts binding of bovine 14-3-3 zeta to phospho-Bad peptide; 220,000 compounds, 0.71% hits; AID 781; TR-FRET 14-3-3zeta/Dy647-pBad peptide displacement, 1 h; inhibition, % at 21.7 µM;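 active = inhibition above about 70%, limit read from the data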;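 also: 0% = full 14-3-3 plus peptide FRET controls and 100% = background without 14-3-3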
Target sequence (P63103 whole entry, looked up): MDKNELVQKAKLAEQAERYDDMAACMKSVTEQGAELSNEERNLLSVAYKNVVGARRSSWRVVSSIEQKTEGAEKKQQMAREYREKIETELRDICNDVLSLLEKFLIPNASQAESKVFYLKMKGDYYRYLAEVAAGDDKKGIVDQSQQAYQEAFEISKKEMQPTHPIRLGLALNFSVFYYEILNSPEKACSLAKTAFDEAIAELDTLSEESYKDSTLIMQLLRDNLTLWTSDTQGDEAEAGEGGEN
Active calls of the source: *; nt = not tested or not shown; [ ] = another dose, or the depositor's remark.

SMILES	Bim-Mcl-1	MCL1-BIM inh	Mcl1-Noxa inh	Mcl1 Bid PPI	14-3-3 Bad PPI
CC1=Nc2ccccc2N=C(NC(=O)/C=C/C(=O)O)C1c1ccccc1 (stereo not given)	nt	-2.9	12.4	-50.5	-6.4
Cc1ccc(-c2ccc(CCC(=O)O)n2NC(=O)c2cccs2)cc1	49.0*	0.5	-6.3	-39.9	-12.7
CCN1C(=O)/C(=C\c2nc3ccccc3c(=O)n2-c2ccccc2)c2ccccc21	-5.0	-3.4	27.4	45.1	78.4*[fluorescence artefact?]
O=C(c1nc2ccc(Cl)cn2c1CN1CCC(CO)CC1)N1CCc2ccccc2C1	nt	-3.9	nt	nt	nt
Cc1cccc(Nc2nc(-c3ccc(O)cc3O)cs2)n1	nt	12.0	nt	nt	nt
Cc1cc(=O)oc2cc(OCC(=O)N/N=C/c3cc([N+](=O)[O-])ccc3O)ccc12	0.0	9.7	73.2*	81.5*	34.0
CCO[C@@H]1OC(C(=O)N2CCN(Cc3ccccc3)CC2)=C[C@H](C2CC2)[C@H]1CCCO	-3.0	3.7	42.2	86.7*	-0.2
O=C(O)c1cc(S(=O)(=O)O)ccc1O	0.0	0.8	40.1	56.0*	39.5
CC(=O)c1ccc(N2CCN(S(=O)(=O)c3ccc4c(c3)CC(C)N4C(C)=O)CC2)cc1 (stereo not given)	nt	-5.7	nt	nt	nt
CCOC(=O)c1sc2nc(C)nc(SC(C)C(=O)N(C)c3ccccc3)c2c1C (stereo not given)	nt	-6.1	nt	nt	nt
CCOC(=O)c1cnc(/N=C/N(C)C)s1	4.0	-5.8	-4.3	-6.7	96.9*
O=C(O)c1ccccc1NS(=O)(=O)c1cccc(C(F)(F)F)c1	-1.0	4.9	11.7	9.3	32.4
O=C(COC(=O)c1ccc2ccccc2c1)NCCCc1ccccc1	-2.0	3.8	4.8	81.0*	-0.3
NC(=S)n1[nH]c(-c2ccc([N+](=O)[O-])cc2)c(N=Nc2ccc(O)cc2)c1=O	-1.0	9.1	72.9*	65.5*	41.7
Cc1cc(NC(=O)CSc2nnc(NC(=O)C3CC(=O)N(c4ccccc4)C3)s2)no1 (stereo not given)	2.0	-20.3	-55.9	50.5*	35.1
C=CCn1c(SCC(=O)c2[nH]c(C)c(C(=O)OC)c2C)nc2scc(-c3ccc(OC)c(OC)c3)c2c1=O	-5.0	-1.0	52.8*	65.2*	96.0*
Cc1ccc(C(=O)NC2c3ccccc3-c3ccccc32)cc1	-4.0	10.9	2.3	-19.6	5.0
CC(C)N1C(=O)C(O)(C2COC(C)(C)CC2=O)c2ccccc21 (stereo not given)	-1.0	4.8	36.4	38.7	70.7*
O=C(CCN1N=C(c2ccccc2)CCC1=O)NC1CCCC1	nt	1.4	nt	nt	nt
Cc1csc2nc(CSc3nc4ccccc4o3)cn12	-4.0	19.6	51.1*	20.3	1.2
Cc1ccc(C(=O)Nc2ccc3c(c2)OCO3)cc1	0.0	5.9	-12.5	-104.5	nt
CCCCCN(C(=O)CCC(=O)OCC(=O)NCc1cccc(OC)c1)c1c(N)n(CCCC)c(=O)[nH]c1=O	nt	0.7	nt	nt	nt
COc1ccc(S(=O)(=O)N2CCOC2CNC(=O)C(=O)NCc2ccccn2)cc1 (stereo not given)	nt	13.5	nt	nt	nt
COc1cc(Cl)cc(NC(=O)CCN2CCN(C)CC2)c1	1.0	-0.4	14.6	21.8	76.5*
CC(C)CC(c1nnnn1Cc1ccccc1)N1CCN(C(=O)c2ccco2)CC1 (stereo not given)	0.0	-7.6	29.7	10.5	85.6*
SMILES	Bim-Mcl-1	MCL1-BIM inh	Mcl1-Noxa inh	Mcl1 Bid PPI	14-3-3 Bad PPI
NC(=S)n1[nH]c(-c2ccc([N+](=O)[O-])cc2)c(N=Nc2cccc(Cl)c2)c1=O	-2.0	nt	92.6*	81.5*	88.3*
C=CCN1C(c2ccccc2)=CS/C1=C(/C#N)c1nnc(N2CCOCC2)n1-c1ccccc1	-7.0	0.9	20.7	-29.2	-1.2
O=C(c1ccccc1C(=O)N1CCN(c2ccccc2)CC1)N1CCN(c2ccccc2)CC1	-3.0	46.1*	-4.1	-14.3	-11.4
CC(=O)c1ccc(N2C(=O)C3C(C2=O)C(C(=O)c2ccc(Cl)cc2)N2CCCC32)cc1 (stereo not given)	1.0	nt	10.3	-91.1	-14.8
O=C(Nc1ccc2c(c1)OCO2)C1Cc2ccccc2CN1S(=O)(=O)c1cccs1 (stereo not given)	0.0	-1.9	37.0	-55.4	-4.0
c1ccc2c(c1)nc(N1CCOCC1)c1nnnn12	-1.0	26.4	16.4	-27.6	-0.4
O=C(COc1ccc(Cl)cc1Cl)Nc1ccccc1F	nt	4.8	nt	nt	nt
O=C(NC1CCCC1)C(c1ccncc1)N(C(=O)Cc1cccs1)c1ccccc1 (stereo not given)	-4.0	11.2	-1.9	-22.4	-3.5
Cc1cc(C)c(C#N)c(Sc2ccccc2N)n1	4.0	9.5	8.4	-49.8	-18.6
COc1ccc(NC(=O)NC2CCCCCCC2)cc1OC	nt	0.6	nt	nt	nt
COc1ccc(C(O)c2nccc3cc(OC)c(OC)cc23)cc1OC (stereo not given)	0.0	1.9	1.6	-29.4	91.9*
O=C(COC(=O)c1ccc(Cl)cc1O)NCCN1C(=O)CSC1=O	nt	-6.3	11.8	1.4	96.9*
Oc1ccc(Br)cc1-c1cc(-c2ccccc2)n[nH]1	-4.0	3.4	23.0	1.3	-2.0
COc1ccc(NC(=O)CSc2c(C)nn(-c3nnc(C)c(=O)[nH]3)c2C)cc1	-1.0	14.2	13.8	4.3	5.9
COC(=O)COc1ccc2c(c1)O/C(=C\c1ccco1)C2=O	nt	0.2	nt	nt	nt
Cc1ccc(S(=O)(=O)N2CCN(C(=O)c3cccc(-n4cccc4)c3)CC2)cc1	nt	16.4	nt	nt	nt
Cc1ccc2sc(NNC(=O)c3cc(=O)c4ccccc4o3)nc2c1C	1.0	14.8	66.2*	-24.9	-21.2
O=C1c2cccc3cccc(c23)C(=O)N1c1ccc(O)cc1	nt	5.1	nt	nt	nt
COc1ccc(-c2ccc3c(n2)sc2c(=O)[nH]c(=O)[nH]c23)cc1OC	-3.0	nt	84.2*	-7.2	0.8
Cc1ccc(C(=O)/C=C\NCc2ccccc2)cc1	-5.0	3.6	1.6	-39.6	-8.8
COc1ccc2nc(NC(=O)Nc3ccccc3OC)sc2c1	nt	-9.3	nt	nt	nt
Cc1nc(-c2cccc(NC(=O)c3cccs3)c2)cs1	0.0	11.5	-2.5	4.8	-2.1
COc1cc(/C=C(\C#N)C(=O)NCCc2ccccc2)cc(OC)c1O	-6.0	-43.1	18.3	4.5	8.3
O=C(Cn1cnc2scc(-c3ccccc3)c2c1=O)NCc1ccco1	-3.0	7.8	50.6*	-59.3	9.9
COc1cccc(-c2nc(NCCN3CCOCC3)c3ccccc3n2)c1O	14.0	-0.9	51.3*	-78.2	-16.4
SMILES	Bim-Mcl-1	MCL1-BIM inh	Mcl1-Noxa inh	Mcl1 Bid PPI	14-3-3 Bad PPI
CCN(CC)CCCNC(=S)N(Cc1cccs1)Cc1cc2cc3c(cc2[nH]c1=O)OCCO3	39.0	4.5	58.7*	-29.6	7.7
CC1=NN(c2ccccc2)C(=O)/C1=C\c1cn(-c2ccccc2)nc1C	-6.0	-5.7	-0.9	68.2*	-3.6
CC(C(=O)NC1CCCC1)N(Cc1ccco1)C(=O)c1snc(C(=O)NC2CCCC2)c1N (stereo not given)	-3.0	-3.2	90.3*	37.2	-6.1
CC(C)(C)c1cc(-c2csc(Nc3ccccc3)[n+]2Cc2ccc(C(=O)O)cc2)cc(C(C)(C)C)c1O	nt	-1.6	91.8*	88.0*	42.0
COC(=O)c1ccc(COC(=O)c2ccccc2OC)cc1	10.0	-3.9	1.9	-13.8	0.1
O=C(c1cc(-c2ccccc2O)on1)N1CCc2ccccc2C1	3.0	3.6	11.2	-22.3	-0.5
COc1ccccc1C(=O)N1CCN(c2ccccn2)CC1	-2.0	1.6	2.9	-5.5	-9.6
Cc1cc(C)c2c(NC(=S)Nc3ccccc3)n[nH]c2n1	1.0	13.3	60.2*	-37.0	-14.4
